This excerpt belongs to a sample that is enriched for hits.
Tb PFK inh = qHTS Assay to Find Inhibitors of T. brucei phosphofructokinase; T. brucei PFK, ADP-Glo luminescence; Potency, µM (series often up to 57.5 µM), without a hit: at the highest dose activity, negative = inhibition, usual class: inhibitors; 330,000 compounds, 0.17% hits; AID 485367, 2010;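 note: potency is the fitted concentration of half-maximal effect; 0% = uninhibited 1x PFK enzyme wells and -100% = no-enzyme wells; nearly all actives have a fitted effect of over 60% in size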
Target sequence (O15648 whole entry, looked up): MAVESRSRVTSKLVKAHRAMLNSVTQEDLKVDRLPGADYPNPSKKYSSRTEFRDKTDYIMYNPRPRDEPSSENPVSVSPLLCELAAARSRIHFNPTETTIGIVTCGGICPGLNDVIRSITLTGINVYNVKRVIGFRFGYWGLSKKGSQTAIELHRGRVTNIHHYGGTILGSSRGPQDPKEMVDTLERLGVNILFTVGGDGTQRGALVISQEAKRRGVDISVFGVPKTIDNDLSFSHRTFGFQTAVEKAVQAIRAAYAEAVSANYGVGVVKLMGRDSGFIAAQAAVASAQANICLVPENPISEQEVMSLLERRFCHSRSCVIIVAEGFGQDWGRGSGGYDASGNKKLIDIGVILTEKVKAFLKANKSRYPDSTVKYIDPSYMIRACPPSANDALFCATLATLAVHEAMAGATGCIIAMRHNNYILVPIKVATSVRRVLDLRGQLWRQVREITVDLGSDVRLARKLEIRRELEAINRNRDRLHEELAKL
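Activity is normalized to no-enzyme wells (full inhibition) and 1.25 nM enzyme wells (no inhibition). Reaction: 0.5 mM F6P, 0.1 mM ATP, 45 min RT, ADP-Glo luminescence; concentration-response curves fitted and classed by quality.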
PI4K2A inh = qHTS for small molecular inhibitors of PI4K2A | Phosphatidylinositol 4-kinase type 2-alpha (Homo sapiens), Q9BTU6 | purified PI4K2A, ADP-Glo luminescence, 1 h; hits give low values | activity change, negative = inhibition, % at 76.9 µM | 420,000 compounds, 0.13% hits | AID 1346378, 2018; in the data active = activity change below about -50%; inconclusive = mostly about -30% to -49%;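 note: -100% = wells without enzyme as full effect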
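ADP-Glo luminescence measured ADP generated by PI4K2A enzyme (4 ug/mL before mixing) with 1.2 mM PI substrate (pre-mix) and 300 microM ATP (pre-mix). Tris pH7.5 buffer with MgCl2, Triton X-100; 1 h reaction at ambient temperature.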
PI5P4Ka inh = qHTS for Inhibitors of phosphatidylinositol 5-phosphate 4-kinase (PI5P4K); Phosphatidylinositol 5-phosphate 4-kinase type-2 alpha (Homo sapiens), P48426; PI5P4Kalpha enzyme, ADP-Glo luminescence, 60 min; hits give low values; max response, %; 330,000 compounds, 1.2% hits; AID 652105, 2013; active = max response of -50% or lower; inconclusive = between -30% and -50%; inactive = -30% or higher; note: value at the top dose of about 77 µM
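Enzyme plus substrate dispensed, test compounds pinned in, then ATP (5 microM final) added. After 60 min at RT, ADP-Glo reagent 1 for 45 min and reagent 2 for 30 min preceded luminescence imaging.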
PGK inhibitor = qHTS Assay to Find Inhibitors of Phosphoglycerate Kinase; Phosphoglycerate kinase, glycosomal (Trypanosoma brucei brucei), P07378; PGK/GAPDH coupled, Kinase-Glo luminescence, 60 min; Potency, µM (top dose mostly 57.5 µM), for inactives: at the highest dose activity change, negative = inhibition, most hits filed as inhibitors; 380,000 compounds, 0.043% hits; AID 602233, 2012; note: potency is the fitted concentration of half-maximal effect; nearly all actives have a fitted effect of over 60% in size
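Luminescent ATP detection (Kinase-Glo Plus) follows a 60-minute room-temperature incubation, with wells lacking PGK as controls. Buffer: 100 mM TEA (pH 7.6), 5 mM MgCl2, 0.01% Tween-20. Coupling enzyme GAPDH (100 nM final) supplies unstable 1,3-BPG in-well.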
Pin1 inhibitor = qHTS Assay to Find Inhibitors of Pin1 | 390,000 compounds, 0.009% hits | AID 504891, 2011 | Potency, µM (top dose mostly 115 µM), for the others: at the top dose activity, negative = inhibition, actives largely listed as inhibitors | Pin1 FP peptide displacement, HiFluor488, 10 min; active = well fitted inhibition curve with a large enough effect in the polarisation, with a control signal flat, not every such curve was filed as active; inconclusive = small, poorly fitted or top-dose-only effect, or effect the other way, or a change in a side signal; inactive = no such curve, though single readings can be large or run the other way; the % refers to the polarisation; note: potency is the fitted concentration of half-maximal effect
Target sequence (Q13526 whole entry, looked up): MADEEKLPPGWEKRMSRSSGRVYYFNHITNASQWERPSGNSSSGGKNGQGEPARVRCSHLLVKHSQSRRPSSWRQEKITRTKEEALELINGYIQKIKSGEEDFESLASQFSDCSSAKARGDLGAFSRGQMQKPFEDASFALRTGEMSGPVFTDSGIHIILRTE
* = called active by the depositor; i = inactive; ? = inconclusive; nt = no result given; ! = not active in a repeat. Unless noted, calls come from the whole dose curve; as a rule, active = well fitted curve in the direction sought with a large enough effect; inconclusive = small, poorly fitted or top-dose-only effect, or another doubt; inactive = no such curve, though single readings can be large; an effect the other way counts as inactive or inconclusive. Unless noted, % is set by controls: 0 for no effect and ±100 for the full control effect.

SMILES | Tb PFK inh | PI4K2A inh | PI5P4Ka inh | PGK inhibitor | Pin1 inhibitor
C[C@@H]1Cc2c(O)c(O)cc(O)c2C(=O)O1 | -1% | -8 | -27 | -19% | nt
COc1cc2ncnc(N(C)Cc3cccs3)c2cc1-c1ccc2c(c1)OCO2 | nt | nt | nt | nt | 6%
CCC(C)(C)C1CCc2c(sc(NC(=O)C3c4ccccc4Oc4ccccc43)c2C(N)=O)C1 (stereo not drawn) | nt | 0 | nt | i | -1%
O=[S+]([O-])(c1ccc2c(c1)OCCO2)N1CCN([S+](=O)([O-])c2c(O)cc(F)cc2F)CC1 | nt | nt | nt | nt | 2%
O=C1OC2(c3ccccc31)c1ccccc1-c1ccccc12 | nt | 3 | -2 | i | 7%
CCCCn1c(-c2ccc(OC)cc2)nc2c(=O)n(C)c(=O)[nH]c21 | 2% | 3 | ? | nt | 3%
CCc1ccc(Nc2n[n+](-c3ccccc3)c(-c3ccc(N(CC)CC)cc3)s2)cc1 | 3% | -3 | -59* | i | ?
S=c1[nH]nc(Nc2cccc3ccccc23)s1 | ? | -3 | -74* | -2% | -11%
CC(C)C(=O)N1CCN(c2ccccc2NC(=O)c2ccc(Br)o2)CC1 | 1% | -2 | -4 | -8% | -2%
COc1ccc2[nH]c(O)c(N=NC(=O)Cc3cccs3)c2c1 | 3% | -12 | -69* | -8% | ?
COc1cccc(/C=C2\CCc3ccccc3C2=O)c1 | -22% | -69* | -9 | ? | -1%
CC(=O)N(c1ccc2oc(=O)sc2c1)S(=O)(=O)c1ccccc1 | 12% | 7 | -18 | -8% | -4%
CSC1=C(C#N)C2(CCCC2)C(C#N)=C(N)N1 | -5% | nt | nt | nt | nt
C=CCNc1nc(C(=O)OCC(=O)c2cccc(Br)c2)cs1 | -20% | -8 | -59* | ? | ?
COc1cc(C=C2C(=O)c3ccccc3C2=O)ccc1O | 2% | -18 | ? | -16% | -4%
O=C(CN1CCCCC1)Nc1nnc(-c2ccccc2)s1 | 2% | -1 | 7 | -5% | 2%
Cc1cc(/C=N/Nc2ccc([N+](=O)[O-])cn2)c(C)n1-c1ccc(C(=O)O)cc1 | ? | -8 | -84* | -25% | 18%
O=C(NC1CC1)c1cc(-c2ccco2)nc2ccccc12 | -17% | ? | -101* | ? | 21µM*
CCOC(=O)CSC1=C(C#N)C(=O)NC(c2ccc(OC)c(OC)c2)S1 (stereo not drawn) | ? | -24 | -72* | -4% | 2%
S=c1[nH]nc(NC2CCCCC2)s1 | nt | 0 | -70* | -1% | nt
COC(=O)CCC(=O)OC1(C)C(=O)C=C2C=C(C3CC3)N(C3CC3)C=C2C1=O (stereo not drawn) | 3% | ? | -3 | 3% | -18%
CCCCC/C=C\C/C=C\CCCCCCCC(=O)NC(C)c1ccccc1 (stereo not drawn) | nt | 0 | nt | nt | nt
CC(NC(=O)Nc1ccc(O)cc1)(C(F)(F)F)C(F)(F)F | 2% | -51* | 18 | -1% | 0%
O=C(Cc1nnc(NC(=O)c2ccccc2)s1)N/N=C\c1ccc(O)c(O)c1 | -18% | -11 | -75* | ? | ?
O=C(CSc1nnc(SCc2cccc3ccccc23)s1)Nc1ccc(C(=O)O)cc1 | 3% | -3 | -93* | -7% | -24%
SMILES | Tb PFK inh | PI4K2A inh | PI5P4Ka inh | PGK inhibitor | Pin1 inhibitor
O=C(CCn1nnc(-c2cccs2)n1)N1CCOCC1 | nt | -1 | nt | nt | nt
O=S1(=O)c2ccc(Br)cc2OC[C@@H](Cc2ccccc2)N1Cc1cn(CCC2OCCO2)nn1 | nt | 3 | nt | nt | nt
C=CCOC(=O)C1=C(C)NC(SCC(=O)OCC)=C(C#N)C1c1ccc(O)c(OC)c1 (stereo not drawn) | 0% | -3 | -54* | 0% | 27%
Cc1ccc(S(=O)(=O)N2CCCCC2)cc1NC(=O)Cn1cnnn1 | 2% | 5 | 5 | 4% | -1%
O=C(COC(=O)COc1ccccc1)Nc1ncc([N+](=O)[O-])s1 | -5% | -4 | -53* | -15% | ?
O=[N+]([O-])c1ccc(O)c(/C=N/Nc2ccccn2)c1 | -8% | -5 | -2 | 1% | ?
COC(=O)C1CCN(c2cc(Cl)nc(N)n2)CC1 | -1% | 1 | -22 | -3% | 4%
C=CCn1c(SCC(=O)Nc2sc3c(c2C#N)CCC(C)C3)nc2cc(C(=O)O)ccc2c1=O (stereo not drawn) | -1% | 9 | -53* | ? | -17%
CN1C(=O)/C(=C/c2ccc(-c3ccccc3[N+](=O)[O-])o2)SC1=Nc1ccc(Cl)c(C(=O)O)c1 | 7% | -6 | -60* | -16% | ?
CCOC(=O)[C@@]12CCCC=C1N(CCc1ccc(Cl)cc1)C(=O)[C@H]2CC(=O)NCC1CCCCC1 | nt | -5 | nt | nt | nt
O=c1[nH]c(/C=C/c2ccc(Cl)cc2Cl)c([N+](=O)[O-])c(=O)[nH]1 | -1% | -8 | -78* | -10% | 3%
Cc1cc(/C=C2\SC(=S)NC2=O)c(C)n1-c1cccc(O)c1 | 0% | -2 | -68* | -8% | ?
COCCn1c(SCC(=O)Nc2cccnc2Cl)nc2cc(Cl)ccc2c1=O | 6% | 2 | 7 | 6% | -1%
CC1C(=O)NN=C1C(=O)N/N=C\c1ccc(O)cc1O (stereo not drawn) | -27% | -15 | -60* | -5% | 2%
CC(C)=CCc1cc(-c2oc3cc(O)cc(O)c3c(=O)c2O)ccc1O | nt | 4 | -55* | ? | 6%
COc1ccc(C(C)=NNc2ccc([N+](=O)[O-])cc2S(=O)(=O)Nc2ccccc2C(=O)O)c(OC)c1 | -15% | -16 | ? | -18% | ?
COc1ccc(C)cc1-n1c(SCC(=O)Nc2cccc(C(=O)O)c2)nc2ccccc2c1=O | 4% | 8 | -81* | 4% | 0%
NC(=O)C1CCN(c2nc(-c3cccc(C(F)(F)F)c3)cs2)CC1 | nt | nt | nt | nt | -3%
O=c1c(O)c(-c2ccc(O)cc2O)oc2cc(O)cc(O)c12 | ? | -67* | nt | nt | nt
Cc1cc2oc(C(=O)Nc3ccc(S(=O)(=O)Nc4ncccn4)cc3)c(C)c2cc1Cl | 3% | 1 | 2 | -1% | 6%
OCCN1CCCC12CCC(c1ccccc1)CC2 (stereo not drawn) | nt | 4 | nt | nt | nt
S=c1[nH]nc(NCCCN2CCOCC2)s1 | 1% | 4 | -69* | -1% | 1%
CC(NC(=S)NC(=O)c1ccccc1Br)c1ccccc1 (stereo not drawn) | -3% | -2 | -56* | -8% | -1%
COc1ccc(N2C(=O)C(Cl)=C(Oc3cccc(OC)c3)C2=O)cc1 | 0% | -6 | -87* | i | -5%

High-throughput results from PubChem BioAssay.
